The record followed here is PubChem BioAssay (Tox21).

“And” between values parts separate entries of the source, which are not always exact repeats. Equal entries are not always repeated. Inconclusive results are not listed. The source made the active and inactive calls. Calls follow the shape of the dose curve; as a rule, active = well fitted curve in the direction sought with a large enough effect in the repeat runs; inconclusive = weak or mixed curves; inactive = no such curve, though single readings can be large; an effect the other way counts as inactive or inconclusive.

Experiment [1] deals with Voltage-gated inwardly rectifying potassium channel KCNH2 (Homo sapiens) (UniProt Q12809). As to the kind of experiment: Human Ether-a-go-go-Related Gene (hERG) channel small molecule antagonists: fluorescence cell-based qHTS assay (AID 1671200). Also: potency is read from the fitted curve at half-maximal effect. Put shortly: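 hERG-U2OS cells plated overnight at 37 C, loaded with FluxOR II dye 1 h at RT in dark; after 10 min, thallium stimulus added. Fluorescence (480/540 nm) read kinetically for 2 min at 1 s intervals.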
In general terms: The hERG channel carries a current that helps repolarise heart muscle cells.

The target of experiment [2] is Cytochrome P450 1A2 (Homo sapiens) (UniProt P05177). As to the kind of experiment: Cytochrome P450 Family 1 Subfamily A Member 2 (CYP1A2) small molecule antagonists: luciferase reporter qHTS assay (AID 1671199). Also: series mostly up to about 120 µM. Put shortly: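 Luminescence from luciferin formed by CYP1A2 from a proluciferin substrate, read 20 min after detection reagent. Compound was pre-incubated 10 min with enzyme-substrate, and reaction started with NADPH regeneration solution for 1 h at room temperature; furafylline control.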
Background: Reporter assays use an easily measured gene product as a stand-in for the process of interest.

The target of experiment [3] is Cytochrome P450 3A4 (Homo sapiens) (UniProt P08684). As to the kind of experiment: Cytochrome P450 Family 3 Subfamily A Member 4 (CYP3A4) small molecule antagonists: luciferase reporter qHTS assay (AID 1671201). Also: potency is read from the fitted curve at half-maximal effect. Summed up: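 P450-Glo CYP3A4 luminescent assay: compounds preincubated 10 min at room temperature with enzyme and proluciferin substrate, NADPH regeneration added, 1 h room-temperature reaction, stopped with luciferin detection reagent; luminescence read after 20 min. Ketoconazole positive control.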

Experiment [4] addresses Cytochrome P450 2C9 (Homo sapiens) (UniProt P11712). Nature of the experiment: Cytochrome P450 Family 2 Subfamily C Member 9 (CYP2C9) small molecule antagonists: luciferase reporter qHTS assay (AID 1671198). Also: potency is read from the fitted curve at half-maximal effect. Put shortly:
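Enzyme-substrate mix preincubated with compound 10 min at room temperature; reaction started with NADPH regeneration solution, 1 h 37C. Luminescent luciferin product read after 20 min detection reagent.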
Also: nearly all actives have a fitted effect of over 50% in size.

Sequence of Cytochrome P450 1A2 (Homo sapiens) (P05177 whole entry, looked up): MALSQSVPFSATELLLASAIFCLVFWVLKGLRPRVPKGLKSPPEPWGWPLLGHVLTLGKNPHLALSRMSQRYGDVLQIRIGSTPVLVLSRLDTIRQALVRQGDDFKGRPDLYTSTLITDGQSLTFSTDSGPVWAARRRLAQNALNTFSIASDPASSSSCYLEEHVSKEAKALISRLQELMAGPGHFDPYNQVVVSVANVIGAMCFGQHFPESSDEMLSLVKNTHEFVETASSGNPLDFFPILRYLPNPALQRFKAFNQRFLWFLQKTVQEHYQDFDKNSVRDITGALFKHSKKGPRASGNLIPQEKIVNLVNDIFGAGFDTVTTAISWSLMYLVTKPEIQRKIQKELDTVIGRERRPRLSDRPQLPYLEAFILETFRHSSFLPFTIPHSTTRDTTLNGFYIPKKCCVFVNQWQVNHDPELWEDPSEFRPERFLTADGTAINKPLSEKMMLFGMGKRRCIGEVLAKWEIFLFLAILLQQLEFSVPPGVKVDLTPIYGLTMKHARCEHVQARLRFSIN
Sequence of Cytochrome P450 3A4 (Homo sapiens) (P08684 whole entry, looked up): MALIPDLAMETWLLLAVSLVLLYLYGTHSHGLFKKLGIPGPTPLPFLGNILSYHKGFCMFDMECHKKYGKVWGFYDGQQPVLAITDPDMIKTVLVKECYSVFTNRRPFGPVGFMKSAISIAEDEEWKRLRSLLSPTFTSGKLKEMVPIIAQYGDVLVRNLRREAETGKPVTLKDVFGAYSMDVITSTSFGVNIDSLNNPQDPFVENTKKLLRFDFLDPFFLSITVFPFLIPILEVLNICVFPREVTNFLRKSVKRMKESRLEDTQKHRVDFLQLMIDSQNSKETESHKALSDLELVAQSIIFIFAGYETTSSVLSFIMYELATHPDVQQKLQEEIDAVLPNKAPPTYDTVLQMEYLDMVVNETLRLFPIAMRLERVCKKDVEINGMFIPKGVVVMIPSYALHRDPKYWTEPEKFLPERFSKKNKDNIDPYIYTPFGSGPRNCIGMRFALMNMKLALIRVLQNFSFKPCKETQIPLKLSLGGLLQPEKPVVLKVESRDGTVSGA
Sequence of Voltage-gated inwardly rectifying potassium channel KCNH2 (Homo sapiens) (Q12809 whole entry, looked up): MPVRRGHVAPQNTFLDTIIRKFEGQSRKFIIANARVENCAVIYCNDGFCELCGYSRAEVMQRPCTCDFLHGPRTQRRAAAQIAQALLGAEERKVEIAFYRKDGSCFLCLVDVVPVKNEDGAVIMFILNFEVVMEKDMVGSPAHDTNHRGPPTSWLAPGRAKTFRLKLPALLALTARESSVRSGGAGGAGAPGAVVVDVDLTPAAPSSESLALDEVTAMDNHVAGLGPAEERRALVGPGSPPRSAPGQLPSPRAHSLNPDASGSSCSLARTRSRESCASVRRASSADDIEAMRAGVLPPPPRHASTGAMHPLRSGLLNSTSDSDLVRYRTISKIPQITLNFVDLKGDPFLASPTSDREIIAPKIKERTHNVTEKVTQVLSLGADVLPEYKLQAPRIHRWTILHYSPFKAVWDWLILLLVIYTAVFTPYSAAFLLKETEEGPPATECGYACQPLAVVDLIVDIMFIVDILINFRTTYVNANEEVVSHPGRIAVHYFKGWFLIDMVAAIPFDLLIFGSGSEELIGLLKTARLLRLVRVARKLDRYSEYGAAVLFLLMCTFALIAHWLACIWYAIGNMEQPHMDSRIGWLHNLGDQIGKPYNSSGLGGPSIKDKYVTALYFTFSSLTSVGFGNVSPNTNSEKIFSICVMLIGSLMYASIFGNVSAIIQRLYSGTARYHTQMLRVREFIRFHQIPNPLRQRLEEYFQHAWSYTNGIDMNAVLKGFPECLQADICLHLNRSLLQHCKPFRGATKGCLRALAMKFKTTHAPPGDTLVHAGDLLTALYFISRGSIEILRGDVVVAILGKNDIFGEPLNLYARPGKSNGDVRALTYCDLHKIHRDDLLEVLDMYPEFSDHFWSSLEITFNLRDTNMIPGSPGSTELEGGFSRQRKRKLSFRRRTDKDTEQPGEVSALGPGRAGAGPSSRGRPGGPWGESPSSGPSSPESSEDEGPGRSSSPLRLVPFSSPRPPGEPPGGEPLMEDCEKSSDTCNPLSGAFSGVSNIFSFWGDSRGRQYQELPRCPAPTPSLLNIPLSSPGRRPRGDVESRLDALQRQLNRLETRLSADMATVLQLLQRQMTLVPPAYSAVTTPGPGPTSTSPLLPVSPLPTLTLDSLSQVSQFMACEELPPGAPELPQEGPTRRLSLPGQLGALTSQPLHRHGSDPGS
Sequence of Cytochrome P450 2C9 (Homo sapiens) (P11712 whole entry, looked up): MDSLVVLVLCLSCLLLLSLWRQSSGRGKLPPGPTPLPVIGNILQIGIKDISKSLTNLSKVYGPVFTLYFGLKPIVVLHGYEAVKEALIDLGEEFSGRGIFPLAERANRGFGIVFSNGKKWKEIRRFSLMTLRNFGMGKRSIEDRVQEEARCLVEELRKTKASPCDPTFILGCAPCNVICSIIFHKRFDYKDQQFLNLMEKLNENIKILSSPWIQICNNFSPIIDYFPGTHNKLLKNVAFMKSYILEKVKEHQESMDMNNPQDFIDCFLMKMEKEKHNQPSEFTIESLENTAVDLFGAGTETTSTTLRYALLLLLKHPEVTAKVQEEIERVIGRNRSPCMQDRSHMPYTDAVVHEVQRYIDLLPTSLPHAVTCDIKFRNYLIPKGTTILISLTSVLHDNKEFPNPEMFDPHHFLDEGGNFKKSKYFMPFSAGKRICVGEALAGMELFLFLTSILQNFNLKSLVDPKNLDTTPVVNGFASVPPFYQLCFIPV

`Cn1c(=O)c2c(ncn2C)n(C)c1=O`: the Potency entry in experiment [1] was “inactive”.
The same measure, in the same setting: the result for `O=C1NC(=O)C(c2ccccc2)(c2ccccc2)N1` reads “inactive”.
With `CC1(C)S[C@@H]2[C@H](NC(=O)[C@H](N)c3ccccc3)C(=O)N2[C@H]1C(=O)O`, the Potency entry in experiment [2] and in experiment [3] was “inactive” throughout.
Regarding `NS(=O)(=O)c1cc2c(cc1Cl)NCNS2(=O)=O`, the Potency entry in experiment [4], in experiment [1] and in experiment [3] was “inactive” throughout.
With `CC(O)(P(=O)(O)O)P(=O)(O)O`, the Potency result in experiment [4], in experiment [1] and in experiment [3] was “inactive” each time.
For the molecule `CCOc1ccc(NC(C)=O)cc1`, the Potency entry in experiment [4], in experiment [1] and in experiment [3] was “inactive” in each case.
As to `CC1(C)O[C@@H]2C[C@H]3[C@@H]4CCC5=CC(=O)C=C[C@]5(C)[C@@]4(F)[C@@H](O)C[C@]3(C)[C@]2(C(=O)CO)O1`, the Potency entry in experiment [2] and in experiment [1] was “inactive” each time.
Take `CCN(CC)C(=O)c1cccc(C)c1`: the Potency result in experiment [4] and in experiment [1] was “inactive” throughout.
On to `C=C1CC[C@H](O)C/C1=C\C=C1/CCC[C@]2(C)[C@@H]([C@H](C)CCCC(C)C)CC[C@@H]12`, for which the Potency in experiment [4] is 25 µM (active). The Potency result in experiment [1] was “inactive”.
Regarding `COc1ccc(OC(F)(F)F)cc1CN[C@H]1CCCN[C@H]1c1ccccc1`, the Potency in experiment [3] was 1.78 µM (active).
Regarding `CN1CCC[C@H]1c1cccnc1`, the Potency result in experiment [2] and in experiment [1] was “inactive” throughout.
For `CCCC[P+](CCCC)(CCCC)CCCC`, the Potency in experiment [1] is 21.8 µM (active) and 22.3 µM (active) and 12.3 µM (active).
Take `CC(=O)CC(c1ccccc1)c1c(O)c2ccccc2oc1=O` (centres undefined): the Potency entry in experiment [1] was “inactive”.
Regarding `COc1cccc(O)c1O`, the Potency entry in experiment [4], in experiment [1] and in experiment [3] was “inactive” in each case.
As for `O=C1NS(=O)(=O)c2ccccc21`, the Potency entry in experiment [1] is “inactive”.
Turning to `C/C=C/C=C/C(=O)O`, the Potency result in experiment [1] is “inactive”.
